Laboratory results taken from PubChem BioAssay.
The source made the active and inactive calls.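 Rule for the calls, unless noted: active = fluorescence slope after compound addition differing from the mean of all screened samples at 99.7% confidence, in either direction; inactive = the rest.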

How the values were obtained:
[1] = inhibitors of TNFa-induced NFkB p65 translocation, primary screen, imaging, HUVEC, MLSMR starter and 10KST1 sets (AID 438;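 active = inhibition above 20% together with a positive visual image hit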;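 note: compound added about 3h40 before a 20 min TNFalpha stimulation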;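 for inhibition: signal is the nuclear over cytoplasmic p65 intensity ratio per well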); conditions: HUVEC TNFa-induced p65 nuclear translocation; cell count: measured here: nuclei count (cytotoxicity indicator), at 2.08 µM; inhibition: at 2 µM, stronger effect = higher value, 0% TNFa-plus-vehicle, 100% no-TNFa wells
[2] = inhibitors of mutant huntingtin aggregation, primary screen, imaging, exon1htt(103Q)mCFP cells, high-content imaging (AID 483;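 active = visual image review flags a hit and inhibition of aggregation exceeds 20%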;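 note: compound exposure lasted 3 days before fixation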;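 for nuclei count: percent of the per-plate median nuclei count of sample wells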); conditions: exon1htt(103Q)mCFP cell line, aggregate imaging, at 2 µM; inhibition of aggregation: stronger effect = higher value; nuclei count: measured here: cell count, toxicity
[3] = inhibitors of E-selectin induction by TNFa, primary screen, imaging, HUVEC, immunofluorescence, MLSMR starter and 10KST1 sets (AID 487;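 active = visually confirmed hit in the image check and inhibition above 20%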;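 for inhibition: signal is fraction of cell area covered by stained E-selectin grains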;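 for nuclei count: 100% = median nuclei count of all wells on the same plate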); conditions: HUVEC TNFalpha-induced E-selectin immunofluorescence imaging, at 2 µM; inhibition: stronger effect = higher value; nuclei count: measured here: cell number, toxicity
[4] = biological target: Voltage-gated potassium channel subunit beta-2 (Rattus norvegicus) (UniProt P62483); experiment: KvBeta enzyme negative modulators, primary screen, biochemical, NADPH fluorescence (AID 622;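 active = fluorescence slope higher than the sample average by over 3 SD, cut at about -0.22 in these data, passing the limit was not always enough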;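 note: slope of raw intensity against log time taken from 70 to 1610 s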); conditions: recombinant KvBeta, 4-cyanobenzaldehyde reduction, at 10 µM, stronger effect = higher value
[5] = biological target: Voltage-gated potassium channel subunit beta-2 (Rattus norvegicus) (UniProt P62483); experiment: KvBeta positive modulators, primary screen, biochemical, NADPH fluorescence (AID 623;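 active = NADPH fluorescence slope more negative than the mean of all samples by about 3 SD, 99.7% confidence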;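 note: fluorescence intensity change per second fitted from 20 to 320 s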); conditions: Recombinant KvBeta, NADPH fluorescence decrease slope, 10 min; at 10 µM; stronger effect = lower value
[6] = biological target: Alpha-2C adrenergic receptor (Homo sapiens) (UniProt P18825); experiment: modulators of alpha2C/GIRK thallium flux, primary screen, cell-based, HEK293 alpha2C/GIRK1/2 (AID 624); conditions: thallium flux BTC fluorescence, at 10 µM, actives lie on both sides;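 note: slope of fluorescence ratio to pre-addition baseline per second over 15 to 24 s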
[7] = inhibitors of Sendai virus-induced IRF3 signaling, primary screen, TLR/RLR signaling modifier project, cell-based, Sendai virus stimulus, luciferase, 10K MLSCN set (AID 602276;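 active = inhibition at or above 50% at 10 µM; inactive = inhibition below 50%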;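 note: firefly luciferase from ISG56 promoter only with Renilla not read in this screen; 0% = Sendai virus plus DMSO and 100% = medium plus DMSO without virus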); conditions: HEK293 RL24 IRF3 luciferase reporter, at 10 µM, stronger effect = higher value
[8] = inhibitors of poly I:C-induced TLR3 signaling, primary screen, cell-based, poly I:C stimulus, luciferase, 10K MLSCN set (AID 602277;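 active = inhibition of the reporter signal at or above 50%; inactive = inhibition below 50%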); conditions: HEK293-TLR3 RL24 IRF3 luciferase reporter, at 10 µM, stronger effect = higher value

Sequence of Voltage-gated potassium channel subunit beta-2 (Rattus norvegicus) (P62483 whole entry, looked up): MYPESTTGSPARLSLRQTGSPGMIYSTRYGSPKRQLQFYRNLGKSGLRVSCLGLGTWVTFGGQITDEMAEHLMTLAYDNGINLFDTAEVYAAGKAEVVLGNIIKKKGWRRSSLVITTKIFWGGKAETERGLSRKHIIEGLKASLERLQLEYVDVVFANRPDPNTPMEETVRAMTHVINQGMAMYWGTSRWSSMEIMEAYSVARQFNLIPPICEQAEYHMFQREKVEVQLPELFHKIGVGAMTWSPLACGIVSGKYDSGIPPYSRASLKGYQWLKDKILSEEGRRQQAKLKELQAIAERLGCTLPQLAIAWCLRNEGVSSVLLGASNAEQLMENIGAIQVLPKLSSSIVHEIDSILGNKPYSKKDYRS
Sequence of Alpha-2C adrenergic receptor (Homo sapiens) (P18825 whole entry, looked up): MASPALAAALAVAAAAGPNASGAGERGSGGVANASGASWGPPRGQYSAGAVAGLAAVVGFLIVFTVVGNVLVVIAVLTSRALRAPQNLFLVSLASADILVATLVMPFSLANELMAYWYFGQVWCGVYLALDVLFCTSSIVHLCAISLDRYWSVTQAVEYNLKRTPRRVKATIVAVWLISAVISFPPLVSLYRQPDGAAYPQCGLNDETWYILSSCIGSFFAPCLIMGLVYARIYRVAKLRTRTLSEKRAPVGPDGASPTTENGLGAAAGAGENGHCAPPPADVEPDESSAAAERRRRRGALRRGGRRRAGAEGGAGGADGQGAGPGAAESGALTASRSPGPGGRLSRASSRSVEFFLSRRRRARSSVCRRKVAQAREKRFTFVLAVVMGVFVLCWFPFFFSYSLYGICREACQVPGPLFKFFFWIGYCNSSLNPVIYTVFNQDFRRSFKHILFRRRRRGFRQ

Compound: Cc1ccc(CNC(=O)C2CC(=O)OC23CCCC3)c(C)c1 (centres undefined)
- cell count [1]: 410
- inhibition [1]: 17.5% (inactive)
- inhibition of aggregation [2]: -25.4% (inactive)
- nuclei count [2]: 104%
- inhibition [3]: 8.3% (inactive)
- nuclei count [3]: 102%
- fluorescence slope [4]: -0.593 (inactive)
- NADPH fluorescence slope [5]: 4.6e-07 (inactive)
- slope [6]: 0.00501 (inactive)
- inhibition [7]: 17.7% (inactive)
- inhibition [8]: 20.9% (inactive)

Compound: Nn1cc(-c2ccccc2)nc1SCC(=O)N1CCN(S(=O)(=O)c2ccccc2)CC1
- cell count [1]: 341
- inhibition [1]: -17.9% (inactive)
- inhibition of aggregation [2]: 13.8% (inactive)
- nuclei count [2]: 102%
- inhibition [3]: -23.8% (inactive)
- nuclei count [3]: 106%
- fluorescence slope [4]: -0.421 (inactive)
- NADPH fluorescence slope [5]: 4.3e-05 (inactive)
- slope [6]: 0.00477 (inactive)
- inhibition [7]: 8.62% (inactive)
- inhibition [8]: 12.7% (inactive)

Compound: O=C(CCCn1c(=S)[nH]c2cc3c(cc2c1=O)OCO3)N1CCN(c2ccccc2F)CC1
- cell count [1]: 402
- inhibition [1]: -9.1% (inactive)
- inhibition of aggregation [2]: -7.6% (inactive)
- nuclei count [2]: 99.5%
- inhibition [3]: 0.1% (inactive)
- nuclei count [3]: 112%
- fluorescence slope [4]: -0.501 (inactive)
- NADPH fluorescence slope [5]: -4.7e-05 (inactive)
- slope [6]: 0.00637 (inactive)
- inhibition [7]: 8.7% (inactive)
- inhibition [8]: -6.98% (inactive)

Compound: COc1ccccc1S(=O)(=O)Cc1ccc(C(=O)N2CCN(c3ccccn3)CC2)o1
- cell count [1]: 624
- inhibition [1]: -4% (inactive)
- inhibition of aggregation [2]: 0.9% (inactive)
- nuclei count [2]: 106%
- inhibition [3]: -53.1% (inactive)
- nuclei count [3]: 104%
- fluorescence slope [4]: -0.517 (inactive)
- NADPH fluorescence slope [5]: -3.4e-05 (inactive)
- slope [6]: 0.00659 (inactive)
- inhibition [7]: 20.6% (inactive)
- inhibition [8]: 15.8% (inactive)

Compound: CC(=O)c1cccc(NC(=O)NCc2ccccn2)c1
- cell count [1]: 655
- inhibition [1]: -6.1% (inactive)
- inhibition of aggregation [2]: -1.1% (inactive)
- nuclei count [2]: 132%
- inhibition [3]: -41.1% (inactive)
- nuclei count [3]: 119%
- fluorescence slope [4]: -0.424 (inactive)
- NADPH fluorescence slope [5]: -4.2e-05 (inactive)
- slope [6]: 0.00223 (inactive)
- inhibition [7]: -8.72% (inactive)
- inhibition [8]: -125% (inactive)

Compound: COc1cccc(NC(=O)c2nnn(Cc3ccc(Br)cc3F)c2N)c1
- cell count [1]: 674
- inhibition [1]: -2.8% (inactive)
- inhibition of aggregation [2]: 28.1% (inactive)
- nuclei count [2]: 109%
- inhibition [3]: -61.5% (inactive)
- nuclei count [3]: 108%
- fluorescence slope [4]: -0.484 (inactive)
- NADPH fluorescence slope [5]: -4e-05 (inactive)
- slope [6]: 0.00669 (inactive)
- inhibition [7]: 16.4% (inactive)
- inhibition [8]: 9.8% (inactive)

Compound: CS(=O)(=O)NCc1nnc(SCC(=O)NC2CCCCC2)n1-c1ccc(F)cc1
- cell count [1]: 820
- inhibition [1]: -5.5% (inactive)
- inhibition of aggregation [2]: -0.9% (inactive)
- nuclei count [2]: 111%
- inhibition [3]: -5.8% (inactive)
- nuclei count [3]: 128%
- fluorescence slope [4]: -0.388 (inactive)
- NADPH fluorescence slope [5]: -5.9e-05 (inactive)
- slope [6]: 0.00498 (inactive)
- inhibition [7]: 16.2% (inactive)
- inhibition [8]: 26.3% (inactive)

Compound: COc1cc(OC)c(OC)cc1CN(C)CCc1ccccn1
- cell count [1]: 756
- inhibition [1]: -17% (inactive)
- inhibition of aggregation [2]: -20.8% (inactive)
- nuclei count [2]: 115%
- inhibition [3]: -114% (inactive)
- nuclei count [3]: 109%
- fluorescence slope [4]: -0.356 (inactive)
- NADPH fluorescence slope [5]: -7.4e-05 (inactive)
- slope [6]: 0.00545 (inactive)
- inhibition [7]: 13.6% (inactive)
- inhibition [8]: 37.3% (inactive)

Compound: O=C(Nc1ccc2c(c1)C(=O)N(C1CCCCC1)C2=O)C1CCCO1 (centres undefined)
- cell count [1]: 269
- inhibition [1]: -11.7% (inactive)
- inhibition of aggregation [2]: 9% (inactive)
- nuclei count [2]: 71.5%
- inhibition [3]: 47.7% (inactive)
- nuclei count [3]: 43.2%
- fluorescence slope [4]: -0.0454 (active)
- NADPH fluorescence slope [5]: 6.1e-06 (inactive)
- slope [6]: 0.00452 (inactive)
- inhibition [7]: -7.34% (inactive)
- inhibition [8]: -20.5% (inactive)

Compound: COc1ccc(CCN2C(=O)CCC2(C)C(=O)NCc2cccnc2)cc1OC (centres undefined)
- cell count [1]: 436
- inhibition [1]: -6% (inactive)
- inhibition of aggregation [2]: 5.2% (inactive)
- nuclei count [2]: 103%
- inhibition [3]: -83.9% (inactive)
- nuclei count [3]: 97.9%
- fluorescence slope [4]: -0.602 (inactive)
- NADPH fluorescence slope [5]: 2.6e-06 (inactive)
- slope [6]: 0.0059 (inactive)
- inhibition [7]: 8.53% (inactive)
- inhibition [8]: 7.83% (inactive)

Compound: CCn1c(CNc2ccc(OC)cc2)nnc1SCC(=O)c1ccc(OC)cc1
- cell count [1]: 544
- inhibition [1]: -16.9% (inactive)
- inhibition of aggregation [2]: 1.8% (inactive)
- nuclei count [2]: 100%
- inhibition [3]: -101% (inactive)
- nuclei count [3]: 107%
- fluorescence slope [4]: -0.502 (inactive)
- NADPH fluorescence slope [5]: 7.7e-06 (inactive)
- slope [6]: 0.00516 (inactive)
- inhibition [7]: 10% (inactive)
- inhibition [8]: 14.7% (inactive)

Compound: CCC1CCCCN1S(=O)(=O)c1ccc(C(=O)Nc2nnc(-c3ccccc3Cl)o2)cc1 (centres undefined)
- cell count [1]: 322
- inhibition [1]: 5.2% (inactive)
- inhibition of aggregation [2]: -1.5% (inactive)
- nuclei count [2]: 107%
- inhibition [3]: -52.8% (inactive)
- nuclei count [3]: 108%
- fluorescence slope [4]: -0.511 (inactive)
- NADPH fluorescence slope [5]: -3.2e-05 (inactive)
- slope [6]: 0.00627 (inactive)
- inhibition [7]: 18.8% (inactive)
- inhibition [8]: 16.9% (inactive)

Compound: COCCCNC(=O)c1ccc(CS(=O)(=O)c2ccc(OC)cc2)o1
- cell count [1]: 696
- inhibition [1]: -8.1% (inactive)
- inhibition of aggregation [2]: 5.6% (inactive)
- nuclei count [2]: 101%
- inhibition [3]: -54.8% (inactive)
- nuclei count [3]: 115%
- fluorescence slope [4]: -0.519 (inactive)
- NADPH fluorescence slope [5]: -5.8e-05 (inactive)
- slope [6]: 0.00615 (inactive)
- inhibition [7]: 7.18% (inactive)
- inhibition [8]: 13.8% (inactive)

Compound: CCOC(=O)c1cc(-c2nnc(-c3ccc(Oc4ccccc4)cc3)o2)c(C)nc1C
- cell count [1]: 761
- inhibition [1]: -3.9% (inactive)
- inhibition of aggregation [2]: 17.5% (inactive)
- nuclei count [2]: 102%
- inhibition [3]: -20.7% (inactive)
- nuclei count [3]: 110%
- fluorescence slope [4]: -0.499 (inactive)
- NADPH fluorescence slope [5]: -2.6e-05 (inactive)
- slope [6]: 0.0114 (active)
- inhibition [7]: 7.09% (inactive)
- inhibition [8]: 12.2% (inactive)
